Assays:
Assay in all cases: DAPPL (digital affinity profiling via proximity ligation, sequencing); 10 mM Tris-HCl pH 7.5, 50 mM NaCl, 1 mM DTT, 4% glycerol, room temperature, 30 min; GST-TFs on glutathione beads, 16-mer random dsDNA library, 0.1% formaldehyde crosslink after washing; high values mean tight binding
Conditions in all cases: protein: recombinant; tags: N-terminal GST; dsDNA, one strand shown
ELK1 = biological target: T1, ELK1 (Homo sapiens, UniProt P19419 1-428)
T1 sequence: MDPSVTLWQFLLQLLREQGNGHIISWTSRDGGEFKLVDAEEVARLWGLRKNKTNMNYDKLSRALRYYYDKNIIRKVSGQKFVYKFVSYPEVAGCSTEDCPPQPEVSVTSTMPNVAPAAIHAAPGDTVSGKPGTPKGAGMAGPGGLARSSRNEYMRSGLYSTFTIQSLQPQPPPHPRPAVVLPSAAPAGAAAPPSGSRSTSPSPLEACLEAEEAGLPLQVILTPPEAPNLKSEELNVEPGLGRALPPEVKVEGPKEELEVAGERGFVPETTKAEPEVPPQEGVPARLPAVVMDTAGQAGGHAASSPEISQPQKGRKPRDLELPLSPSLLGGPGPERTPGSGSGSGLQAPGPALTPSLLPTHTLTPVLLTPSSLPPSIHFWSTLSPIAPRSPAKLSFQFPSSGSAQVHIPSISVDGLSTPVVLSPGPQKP
Procedure, shortened: (§1)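 Binding signal is each hexamer's read frequency for a factor divided by its frequency in the tag-only sample. The factors were GST-fused human transcription factors from yeast, captured on glutathione beads, DNA-barcoded and pooled with that sample. Pools were incubated with 200 nmole of a random double-stranded 16-mer DNA library in Tris/NaCl/DTT/glycerol buffer at room temperature for 30 min, then washed, crosslinked with 0.1% formaldehyde, proximity-ligated with BsaI/T4 ligase (1 h, 37 °C), PCR-amplified and sequenced on an Illumina NextSeq500.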

GABPA = biological target: T2, GABPA (Homo sapiens, UniProt Q06546 1-454)
T2 sequence: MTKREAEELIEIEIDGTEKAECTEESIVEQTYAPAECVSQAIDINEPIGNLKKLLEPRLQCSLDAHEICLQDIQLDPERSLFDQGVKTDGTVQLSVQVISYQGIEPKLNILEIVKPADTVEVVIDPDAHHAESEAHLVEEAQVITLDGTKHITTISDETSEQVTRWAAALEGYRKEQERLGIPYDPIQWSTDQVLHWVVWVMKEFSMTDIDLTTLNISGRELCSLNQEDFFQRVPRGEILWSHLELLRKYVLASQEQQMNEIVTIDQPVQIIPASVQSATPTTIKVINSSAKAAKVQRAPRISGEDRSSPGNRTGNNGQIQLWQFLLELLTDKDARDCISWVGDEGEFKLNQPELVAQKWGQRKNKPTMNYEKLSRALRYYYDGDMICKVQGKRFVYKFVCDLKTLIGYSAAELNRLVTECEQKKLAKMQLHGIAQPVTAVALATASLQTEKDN
Procedure, shortened: as §1

ERG = biological target: T3, ERG (Homo sapiens, UniProt P11308 1-479)
T3 sequence: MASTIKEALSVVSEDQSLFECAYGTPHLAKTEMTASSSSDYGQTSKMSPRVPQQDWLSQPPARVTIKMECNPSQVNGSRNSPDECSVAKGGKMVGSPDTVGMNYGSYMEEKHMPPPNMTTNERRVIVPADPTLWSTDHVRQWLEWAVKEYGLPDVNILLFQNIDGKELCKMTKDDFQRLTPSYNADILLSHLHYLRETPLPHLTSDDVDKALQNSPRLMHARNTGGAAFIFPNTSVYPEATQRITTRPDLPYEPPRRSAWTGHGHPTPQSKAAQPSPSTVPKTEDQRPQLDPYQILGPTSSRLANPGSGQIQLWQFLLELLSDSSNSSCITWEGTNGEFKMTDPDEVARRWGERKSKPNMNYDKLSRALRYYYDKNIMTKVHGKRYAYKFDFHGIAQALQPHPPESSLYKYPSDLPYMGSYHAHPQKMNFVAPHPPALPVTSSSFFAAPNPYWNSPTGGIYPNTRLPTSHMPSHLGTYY
Procedure, shortened: as §1

ELF1 = ELF1 (Homo sapiens, UniProt P32519 1-619)
Procedure, shortened: as §1

EHF = biological target: T4, EHF (Homo sapiens, UniProt Q9NZC4 1-300)
T4 sequence: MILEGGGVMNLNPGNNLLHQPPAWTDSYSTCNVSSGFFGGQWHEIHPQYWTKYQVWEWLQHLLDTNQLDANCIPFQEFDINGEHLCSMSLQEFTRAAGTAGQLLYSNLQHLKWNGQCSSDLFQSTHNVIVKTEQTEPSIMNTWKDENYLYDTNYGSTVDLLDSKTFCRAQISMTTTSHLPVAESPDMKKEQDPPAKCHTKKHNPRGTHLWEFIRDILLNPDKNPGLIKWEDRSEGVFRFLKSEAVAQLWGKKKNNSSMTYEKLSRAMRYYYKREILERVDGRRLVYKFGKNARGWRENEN
Procedure, shortened: as §1

SPIB = SPIB (Homo sapiens, UniProt Q01892 1-262)
Procedure, shortened: as §1

FEV = biological target: T5, FEV (Homo sapiens, UniProt Q99581 1-238)
T5 sequence: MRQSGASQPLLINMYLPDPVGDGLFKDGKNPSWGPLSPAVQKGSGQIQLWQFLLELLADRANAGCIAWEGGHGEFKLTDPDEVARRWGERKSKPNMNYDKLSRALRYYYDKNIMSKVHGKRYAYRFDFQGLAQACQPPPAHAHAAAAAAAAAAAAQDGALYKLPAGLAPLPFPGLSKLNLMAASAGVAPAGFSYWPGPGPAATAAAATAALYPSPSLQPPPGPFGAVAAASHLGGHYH
Procedure, shortened: as §1

ETV5 = ETV5 (Homo sapiens, UniProt P41161 1-510)
Procedure, shortened: as §1

ELF4 = ELF4 (Homo sapiens, UniProt Q99607 1-663)
Procedure, shortened: as §1

ETV2 = biological target: T6, ETV2 (Homo sapiens, UniProt O00321 1-342)
T6 sequence: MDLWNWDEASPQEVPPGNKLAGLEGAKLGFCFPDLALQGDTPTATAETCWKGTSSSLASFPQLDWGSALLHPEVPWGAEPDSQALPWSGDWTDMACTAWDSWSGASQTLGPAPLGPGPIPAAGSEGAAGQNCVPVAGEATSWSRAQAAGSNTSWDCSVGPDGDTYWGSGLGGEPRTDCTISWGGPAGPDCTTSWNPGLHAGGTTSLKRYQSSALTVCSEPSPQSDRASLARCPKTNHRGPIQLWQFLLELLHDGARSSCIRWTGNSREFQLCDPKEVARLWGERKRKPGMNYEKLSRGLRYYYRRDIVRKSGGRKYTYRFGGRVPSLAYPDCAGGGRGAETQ
Procedure, shortened: as §1

ELF3 = biological target: T7, ELF3 (Homo sapiens, UniProt P78545 1-371)
T7 sequence: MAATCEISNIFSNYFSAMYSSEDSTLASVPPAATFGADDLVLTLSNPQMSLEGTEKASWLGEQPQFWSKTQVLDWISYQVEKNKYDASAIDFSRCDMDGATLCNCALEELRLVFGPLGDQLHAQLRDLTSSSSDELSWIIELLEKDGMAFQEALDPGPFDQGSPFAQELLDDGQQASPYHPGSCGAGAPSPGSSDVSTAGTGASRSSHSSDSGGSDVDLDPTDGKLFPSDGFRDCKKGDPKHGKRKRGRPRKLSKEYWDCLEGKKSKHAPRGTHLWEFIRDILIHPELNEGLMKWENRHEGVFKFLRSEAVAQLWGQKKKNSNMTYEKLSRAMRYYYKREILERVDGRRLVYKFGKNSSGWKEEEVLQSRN
Procedure, shortened: as §1

ETV1 = ETV1 (Homo sapiens, UniProt P50549 1-477)
Procedure, shortened: as §1

ERF = biological target: T8, ERF (Homo sapiens, UniProt P50548 1-548)
T8 sequence: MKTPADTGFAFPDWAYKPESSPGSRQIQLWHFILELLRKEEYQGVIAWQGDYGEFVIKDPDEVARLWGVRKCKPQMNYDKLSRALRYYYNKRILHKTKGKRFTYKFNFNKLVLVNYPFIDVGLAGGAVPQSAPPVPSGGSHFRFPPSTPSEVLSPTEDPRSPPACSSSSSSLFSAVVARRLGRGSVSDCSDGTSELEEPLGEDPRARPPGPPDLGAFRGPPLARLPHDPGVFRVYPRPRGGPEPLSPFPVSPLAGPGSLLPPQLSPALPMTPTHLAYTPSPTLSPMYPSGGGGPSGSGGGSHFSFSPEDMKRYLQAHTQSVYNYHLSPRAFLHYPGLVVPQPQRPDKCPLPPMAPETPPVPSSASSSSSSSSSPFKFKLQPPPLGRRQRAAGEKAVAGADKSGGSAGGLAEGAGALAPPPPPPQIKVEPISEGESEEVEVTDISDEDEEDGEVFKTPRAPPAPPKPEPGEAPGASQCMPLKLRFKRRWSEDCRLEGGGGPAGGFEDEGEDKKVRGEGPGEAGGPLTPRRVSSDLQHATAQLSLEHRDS
Procedure, shortened: as §1

ETV3L = biological target: T9, ETV3L (Homo sapiens, UniProt Q6ZN32 1-361)
T9 sequence: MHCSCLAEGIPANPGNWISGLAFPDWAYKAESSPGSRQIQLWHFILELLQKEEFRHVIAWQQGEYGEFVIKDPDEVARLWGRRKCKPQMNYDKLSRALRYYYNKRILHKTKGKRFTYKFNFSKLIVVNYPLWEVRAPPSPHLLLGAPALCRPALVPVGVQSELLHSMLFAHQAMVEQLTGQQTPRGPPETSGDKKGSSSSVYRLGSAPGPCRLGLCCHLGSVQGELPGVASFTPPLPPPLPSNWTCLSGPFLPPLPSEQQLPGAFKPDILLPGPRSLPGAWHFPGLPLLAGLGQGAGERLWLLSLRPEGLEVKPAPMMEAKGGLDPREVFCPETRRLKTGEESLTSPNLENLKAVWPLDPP
Procedure, shortened: as §1

ETS2 = biological target: T10, ETS2 (Homo sapiens, UniProt P15036 1-469)
T10 sequence: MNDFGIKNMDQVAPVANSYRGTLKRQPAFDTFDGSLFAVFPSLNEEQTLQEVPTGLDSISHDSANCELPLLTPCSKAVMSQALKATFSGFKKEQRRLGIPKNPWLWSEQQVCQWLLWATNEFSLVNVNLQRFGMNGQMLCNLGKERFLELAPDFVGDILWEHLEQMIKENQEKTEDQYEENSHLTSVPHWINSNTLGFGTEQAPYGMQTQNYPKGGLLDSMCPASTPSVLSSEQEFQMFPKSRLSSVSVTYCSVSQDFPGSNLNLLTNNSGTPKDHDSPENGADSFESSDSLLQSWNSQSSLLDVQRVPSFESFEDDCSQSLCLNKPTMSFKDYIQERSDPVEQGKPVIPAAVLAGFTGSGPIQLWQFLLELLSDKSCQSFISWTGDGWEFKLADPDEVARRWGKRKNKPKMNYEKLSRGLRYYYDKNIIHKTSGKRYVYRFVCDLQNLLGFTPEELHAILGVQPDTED
Procedure, shortened: as §1

SPDEF = biological target: T11, SPDEF (Homo sapiens, UniProt O95238 1-335)
T11 sequence: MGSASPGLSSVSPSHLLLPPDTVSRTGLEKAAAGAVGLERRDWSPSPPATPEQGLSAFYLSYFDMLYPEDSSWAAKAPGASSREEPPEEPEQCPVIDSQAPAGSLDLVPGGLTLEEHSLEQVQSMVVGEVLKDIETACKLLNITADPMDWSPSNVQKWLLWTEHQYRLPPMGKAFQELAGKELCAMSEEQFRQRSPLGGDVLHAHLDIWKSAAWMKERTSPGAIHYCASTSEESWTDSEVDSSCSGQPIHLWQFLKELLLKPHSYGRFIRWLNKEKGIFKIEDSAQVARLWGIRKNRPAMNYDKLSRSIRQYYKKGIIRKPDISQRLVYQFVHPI
Procedure, shortened: as §1

ETV7 = biological target: T12, ETV7 (Homo sapiens, UniProt Q9Y603 1-341)
T12 sequence: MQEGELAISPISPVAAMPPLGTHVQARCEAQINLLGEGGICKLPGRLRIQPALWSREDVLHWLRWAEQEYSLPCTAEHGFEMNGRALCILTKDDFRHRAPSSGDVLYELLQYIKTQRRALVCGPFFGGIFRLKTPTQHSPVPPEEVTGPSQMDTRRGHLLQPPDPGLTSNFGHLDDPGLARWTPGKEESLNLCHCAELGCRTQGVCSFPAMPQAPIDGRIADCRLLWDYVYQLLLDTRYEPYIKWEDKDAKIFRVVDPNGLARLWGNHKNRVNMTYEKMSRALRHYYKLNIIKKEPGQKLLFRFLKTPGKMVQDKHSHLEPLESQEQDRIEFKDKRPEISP
Procedure, shortened: as §1

ETV3 = biological target: T13, ETV3 (Homo sapiens, UniProt P41162-2 1-143)
T13 sequence: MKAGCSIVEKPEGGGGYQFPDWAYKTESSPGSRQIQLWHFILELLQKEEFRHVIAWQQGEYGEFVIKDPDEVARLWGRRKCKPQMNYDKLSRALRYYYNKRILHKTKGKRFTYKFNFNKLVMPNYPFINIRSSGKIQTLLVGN
Procedure, shortened: as §1

ETV6 = ETV6 (Homo sapiens, UniProt P41212 1-452)
Procedure, shortened: as §1

ETV6, sequence (P41212 whole entry): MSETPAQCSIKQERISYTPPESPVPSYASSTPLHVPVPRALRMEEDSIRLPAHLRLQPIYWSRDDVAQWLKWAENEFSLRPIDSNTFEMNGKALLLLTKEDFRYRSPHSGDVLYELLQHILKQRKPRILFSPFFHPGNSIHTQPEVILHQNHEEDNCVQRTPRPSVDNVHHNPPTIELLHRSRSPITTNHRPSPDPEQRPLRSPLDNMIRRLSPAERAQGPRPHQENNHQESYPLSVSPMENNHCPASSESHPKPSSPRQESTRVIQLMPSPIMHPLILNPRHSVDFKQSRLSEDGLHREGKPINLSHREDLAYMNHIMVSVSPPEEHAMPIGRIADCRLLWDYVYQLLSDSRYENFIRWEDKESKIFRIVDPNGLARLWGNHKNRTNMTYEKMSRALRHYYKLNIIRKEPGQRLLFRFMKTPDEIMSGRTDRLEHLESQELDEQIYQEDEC
ETV1, sequence (P50549 whole entry): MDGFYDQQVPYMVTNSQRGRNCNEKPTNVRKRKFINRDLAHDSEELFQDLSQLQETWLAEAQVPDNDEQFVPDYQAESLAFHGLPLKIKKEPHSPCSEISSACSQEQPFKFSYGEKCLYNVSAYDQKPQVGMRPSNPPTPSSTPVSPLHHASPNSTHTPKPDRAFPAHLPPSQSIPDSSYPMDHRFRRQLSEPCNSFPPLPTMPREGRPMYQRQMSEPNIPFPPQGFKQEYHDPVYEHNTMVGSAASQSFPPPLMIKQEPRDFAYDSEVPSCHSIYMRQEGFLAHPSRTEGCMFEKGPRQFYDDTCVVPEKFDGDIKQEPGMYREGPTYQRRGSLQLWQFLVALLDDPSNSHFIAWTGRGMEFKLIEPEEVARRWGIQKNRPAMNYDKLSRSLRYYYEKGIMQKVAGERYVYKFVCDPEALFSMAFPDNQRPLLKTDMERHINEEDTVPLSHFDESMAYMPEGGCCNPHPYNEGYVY
SPIB, sequence (Q01892 whole entry): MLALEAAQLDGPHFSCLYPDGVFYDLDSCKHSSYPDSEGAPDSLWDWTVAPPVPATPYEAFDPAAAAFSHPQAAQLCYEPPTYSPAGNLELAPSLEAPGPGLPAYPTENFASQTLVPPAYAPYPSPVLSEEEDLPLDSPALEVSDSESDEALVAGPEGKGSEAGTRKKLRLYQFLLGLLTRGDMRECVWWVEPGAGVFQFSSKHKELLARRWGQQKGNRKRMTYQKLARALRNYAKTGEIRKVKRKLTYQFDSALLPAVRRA
ELF1, sequence (P32519 whole entry): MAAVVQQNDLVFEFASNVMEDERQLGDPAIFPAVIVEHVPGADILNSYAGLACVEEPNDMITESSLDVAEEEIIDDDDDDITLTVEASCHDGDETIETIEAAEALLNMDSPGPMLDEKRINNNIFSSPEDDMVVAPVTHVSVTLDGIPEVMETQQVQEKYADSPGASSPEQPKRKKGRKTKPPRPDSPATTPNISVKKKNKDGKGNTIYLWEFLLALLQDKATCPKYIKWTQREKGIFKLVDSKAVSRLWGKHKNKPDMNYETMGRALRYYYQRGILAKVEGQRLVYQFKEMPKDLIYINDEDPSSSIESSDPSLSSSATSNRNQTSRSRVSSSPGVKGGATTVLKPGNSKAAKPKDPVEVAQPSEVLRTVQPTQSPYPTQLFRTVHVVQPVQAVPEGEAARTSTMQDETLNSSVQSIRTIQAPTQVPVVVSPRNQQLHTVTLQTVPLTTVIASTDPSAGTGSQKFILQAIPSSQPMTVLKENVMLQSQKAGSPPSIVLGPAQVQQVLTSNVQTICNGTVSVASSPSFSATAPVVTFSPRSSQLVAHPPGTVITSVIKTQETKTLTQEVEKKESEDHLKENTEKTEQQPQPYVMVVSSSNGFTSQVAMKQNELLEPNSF
ETV5, sequence (P41161 whole entry): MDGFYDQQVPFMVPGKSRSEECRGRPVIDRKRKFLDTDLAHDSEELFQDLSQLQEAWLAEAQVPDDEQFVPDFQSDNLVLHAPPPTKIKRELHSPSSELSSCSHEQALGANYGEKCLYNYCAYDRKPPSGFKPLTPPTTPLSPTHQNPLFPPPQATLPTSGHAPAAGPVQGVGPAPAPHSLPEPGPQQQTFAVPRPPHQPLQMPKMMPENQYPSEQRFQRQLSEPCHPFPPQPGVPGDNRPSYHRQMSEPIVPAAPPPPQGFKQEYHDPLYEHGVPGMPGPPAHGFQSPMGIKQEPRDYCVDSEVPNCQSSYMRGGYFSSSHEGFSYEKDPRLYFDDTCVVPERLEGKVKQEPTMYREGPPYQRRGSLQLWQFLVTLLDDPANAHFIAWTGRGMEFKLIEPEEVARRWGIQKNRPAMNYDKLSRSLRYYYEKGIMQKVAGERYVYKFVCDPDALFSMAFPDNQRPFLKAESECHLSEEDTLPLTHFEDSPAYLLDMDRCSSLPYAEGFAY
ELF4, sequence (Q99607 whole entry): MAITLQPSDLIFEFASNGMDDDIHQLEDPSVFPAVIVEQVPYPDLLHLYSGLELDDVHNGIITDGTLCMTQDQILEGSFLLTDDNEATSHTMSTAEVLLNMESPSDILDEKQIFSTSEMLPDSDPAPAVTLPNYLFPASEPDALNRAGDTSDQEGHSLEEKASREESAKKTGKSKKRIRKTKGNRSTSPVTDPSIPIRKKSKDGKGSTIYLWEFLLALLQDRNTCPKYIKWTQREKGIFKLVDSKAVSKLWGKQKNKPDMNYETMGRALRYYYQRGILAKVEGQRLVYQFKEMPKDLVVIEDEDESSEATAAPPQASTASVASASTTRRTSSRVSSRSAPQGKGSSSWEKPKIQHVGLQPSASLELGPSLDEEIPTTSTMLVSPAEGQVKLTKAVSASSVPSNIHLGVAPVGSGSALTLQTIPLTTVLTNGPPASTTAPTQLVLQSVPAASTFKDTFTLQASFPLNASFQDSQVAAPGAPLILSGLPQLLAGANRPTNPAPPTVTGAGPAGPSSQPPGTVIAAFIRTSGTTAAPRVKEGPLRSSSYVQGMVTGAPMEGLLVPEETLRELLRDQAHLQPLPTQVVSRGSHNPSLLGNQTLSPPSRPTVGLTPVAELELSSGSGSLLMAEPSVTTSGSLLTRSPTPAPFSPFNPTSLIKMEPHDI

TGCGCC
binding signal (ELK1): 1.21 fold enrichment (6-mer frequency, TF over GST control) | binding signal (GABPA): 1.19 fold enrichment (6-mer frequency, TF over GST control) | binding signal (ERG): 1.2 fold enrichment (6-mer frequency, TF over GST control) | binding signal (ELF1): 1.14 fold enrichment (6-mer frequency, TF over GST control) | binding signal (EHF): 1.08 fold enrichment (6-mer frequency, TF over GST control) | binding signal (SPIB): 1.27 fold enrichment (6-mer frequency, TF over GST control) | binding signal (FEV): 1.16 fold enrichment (6-mer frequency, TF over GST control) | binding signal (ETV5): 1.04 fold enrichment (6-mer frequency, TF over GST control) | binding signal (ELF4): 1.19 fold enrichment (6-mer frequency, TF over GST control) | binding signal (ETV2): 1.18 fold enrichment (6-mer frequency, TF over GST control) | binding signal (ELF3): 1.03 fold enrichment (6-mer frequency, TF over GST control) | binding signal (ETV1): 1.23 fold enrichment (6-mer frequency, TF over GST control) | binding signal (ERF): 1.12 fold enrichment (6-mer frequency, TF over GST control) | binding signal (ETV3L): 1.27 fold enrichment (6-mer frequency, TF over GST control) | binding signal (ETS2): 1.14 fold enrichment (6-mer frequency, TF over GST control) | binding signal (SPDEF): 1.07 fold enrichment (6-mer frequency, TF over GST control) | binding signal (ETV7): 1.09 fold enrichment (6-mer frequency, TF over GST control) | binding signal (ETV3): 1.15 fold enrichment (6-mer frequency, TF over GST control) | binding signal (ETV6): 1.27 fold enrichment (6-mer frequency, TF over GST control)
